According to PubChem BioAssay (NCATS):
Results filed as inconclusive are left out. Calls of active or inactive are those of the source. The call rests on the fitted dose curve; in most records, active means well fitted inhibition curve with a large enough effect; inconclusive means small, poorly fitted or top-dose-only effect; inactive means flat fitted curve, though single readings scatter.

What was measured:
[1] = target: Glutathione peroxidase 1 (Homo sapiens) (UniProt P07203); test: Primary qHTS Assay for Inhibitors of Recombinant Selenoprotein Glutathione Peroxidase 1 (GPX1) (AID 1845191); further: nearly all actives have a fitted effect of over 65% in size
Glutathione peroxidase 1 (Homo sapiens), sequence (P07203 whole entry, looked up): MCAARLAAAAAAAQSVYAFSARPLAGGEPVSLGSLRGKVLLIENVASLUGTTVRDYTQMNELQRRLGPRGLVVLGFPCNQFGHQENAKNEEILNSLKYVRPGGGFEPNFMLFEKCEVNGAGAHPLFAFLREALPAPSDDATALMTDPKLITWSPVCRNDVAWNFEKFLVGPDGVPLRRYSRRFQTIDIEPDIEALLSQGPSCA
Method in brief: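 GR-coupled readout: NADPH consumption tracked by fluorescence, ex 340/em 450 nm, at t=0 and after 15 min at RT. Final mix 10 nM GPX1, 1 mM GSH, 0.5 mM CHP, 0.5 mM NADPH, 100 nM GR, 0.01% BSA, following 30 min enzyme–compound preincubation.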

[2] = target: Phospholipid hydroperoxide glutathione peroxidase GPX4 (Homo sapiens) (UniProt P36969); test: Primary qHTS Assay for Inhibitors of Recombinant Selenoprotein Glutathione Peroxidase 4 (GPX4) (AID 1845192); further: nearly all actives have a fitted effect of over 65% in size
Phospholipid hydroperoxide glutathione peroxidase GPX4 (Homo sapiens), sequence (P36969 whole entry, looked up): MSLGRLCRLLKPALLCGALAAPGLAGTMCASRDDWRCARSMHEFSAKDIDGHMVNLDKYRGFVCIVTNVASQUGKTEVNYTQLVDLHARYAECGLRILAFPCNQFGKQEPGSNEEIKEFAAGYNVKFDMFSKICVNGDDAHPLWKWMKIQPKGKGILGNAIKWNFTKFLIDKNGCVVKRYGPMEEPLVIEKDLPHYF
Method in brief: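 Steps: GPX4 plus compound, 30 min RT; add GR/GSH/NADPH master mix; start with cumene hydroperoxide; read 340/450 nm fluorescence at 0 and 15 min. Finals were 200 nM GPX4, 1 mM GSH, 0.5 mM CHP, 0.5 mM NADPH, 100 nM GR.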

[3] = target: Luciferin 4-monooxygenase (Photinus pyralis) (UniProt P08659); test: Primary firefly luciferase (FLuc) qHTS assay for identification of artifact compounds. (AID 1845220); further: nearly all actives have a fitted effect of over 60% in size
Method in brief: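 D-luciferin and ATP (10 uM each, final) in Tris acetate buffer pH 7.6 were incubated with compounds for 15 min at room temperature. The reaction was started with 10 nM Photinus pyralis luciferase and luminescence read after 5 min. Percent inhibition was fitted to a 4-parameter Hill equation.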

[4] = system: Nanoluciferase (engineered Oplophorus gracilirostris luciferase); test: Primary Nanoluciferase (NLuc) qHTS assay for identification of artifact compounds. (AID 1845222); further: series mostly up to about 54 µM
Method in brief: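 Diluted conditioned medium from NLuc-expressing S16 cells treated with compounds for 15 min at room temperature, then Nano-Glo substrate added; luminescence read after 5 min. Percent inhibition versus no-enzyme and DMSO controls fitted to 4-parameter Hill equation.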

Measured: Potency

COc1cc(C(=O)OC[C@@]2(O)CO[C@@H](O[C@H]3[C@H](Oc4ccc(O)cc4)O[C@H](CO)[C@@H](O)[C@@H]3O)[C@@H]2O)cc(OC)c1O
inactive: [1] | [2] | [3] | [4]

NC(N)=NCCC[C@H](NC(=O)c1sccc1NS(=O)(=O)c1cccc2nsnc12)C(=O)O
inactive: [1] | [2] | [3] | [4]

C=C1CC23CC1CCC2C12OC(=O)C(C)(C(O)CC1O)C2C3C(=O)O (stereo not drawn)
inactive: [1] | [2] | [3] | [4]

COc1cc2c(cc1OC)N1C(=O)C[C@@]34C=CC[N@+]5([O-])CC[C@H]2[C@H](CC3)[C@@]145
inactive: [1] | [2] | [3] | [4]

C[C@@H]1C(=O)O[C@H]2[C@H]1CC[C@@]1(C)C(=O)C=C[C@@](C)(O)[C@H]21
inactive: [1] | [2] | [3] | [4]

C=C(C)[C@H]1CC[C@]2(C(=O)O)CC[C@]3(C)C(CCC4[C@@]5(C)CCC(=O)C(C)(C)C5CC[C@]43C)C12 (stereo partly drawn)
inactive: [1] | [2] | [3] | [4]

CC1(C)C[C@H](O)C[C@@]2(C)[C@H]1[C@H](O)C=C1COC(=O)[C@@]12O
inactive: [1] | [2] | [3] | [4]

O=C(/C=C/c1ccc(O)cc1)O[C@@H]1C[C@@](O)(C(=O)O)C[C@@H](O)[C@@H]1O
inactive: [1] | [2] | [3] | [4]

CC1(CO)CCCC2(C)C3COC(=O)C3=CC(O)C12 (stereo not drawn)
inactive: [1] | [2] | [3] | [4]

COC1OC(=O)C2=C1C1(C)CCCC(C)(C)C1CC2O (stereo not drawn)
inactive: [1] | [2] | [3] | [4]

O=S(=O)(O)c1ccc(Nc2ncnc3c2ncn3[C@@H]2O[C@H](CO)[C@@H](O)[C@H]2O)cc1
inactive: [1] | [2] | [3] | [4]

CC1(C)C2CCC1(C)C(OC(=O)C(O)(CC(=O)O)CC(=O)O)C2 (stereo not drawn)
inactive: [1] | [2] | [3] | [4]
